Consider 101 compounds from ChEMBL document CHEMBL3988442, “University of Dundee, Small-Polar-MMV Screening Library” (2021).

Screen size: about 48,000 compounds; about 13,000 (27%) showed an effect of 50% or more. Some of the results follow.

This test concerns Wolbachia pipientis. Kind of test: Anti-Wolbachia Cell-Based Screen. Format: functional. The arrangement: scale not given: in the data most compounds retested in dose-response had high values. The settings on record: 5 µM.
In the case of `Cn1nc2c(cc1=O)CN(c1nc3ccccc3s1)CC2`, the “Percent Effect” value was 9.519%. For `CN1CCC(N2CCCC(C(=O)N3Cc4ccccc4C3)C2)CC1` (stereo unspecified), the “Percent Effect” value turned out to be 88.48%. As for `CC(C)NC(=O)CC1COC2(CCN(Cc3cccnc3)CC2)C1.O=C(O)C(F)(F)F.O=C(O)C(F)(F)F` (stereo unspecified), the “Percent Effect” value is listed as 94.4%. As for `CC(C)c1nc(CSc2nnc(Cn3cncn3)o2)cs1`, the “Percent Effect” value is reported as -8.133%. With `Cc1ccnc(OCC(=O)N2CCCC2)n1` the figure was 98.39%.

With `O=S(=O)(NCC1(O)CCOCC1)c1ccccc1Br`, the “Percent Effect” value is given as 8.924%. The figure for `Cc1ccc2c(c1)OC1(NC2=O)C(=O)N(C)c2ccccc21` (stereo unspecified) is 2.541%; for `Cc1ccc(O)c(CN2CCn3nc(C(=O)N4CCCC4)cc3C2)n1` it is -10.87%. The figure for `c1sc(C2CCCCC2)nc1CN1CCn2c(nnc2C2CC2)C1` is 99.95%; for `COCC(=O)N1CCC2(CC1)NC(=O)c1ccccc12.Cl` it is -6.733%.

As to `CN(Cc1ncc(C(C)(C)C)o1)C1CCCN(c2cccnn2)C1` (stereo unspecified), the “Percent Effect” value stood at -2.807%. On to `CCc1nc(C)c(-c2nccn2CC2CC(=O)N(CC)C2)[nH]1` (stereo unspecified), for which the “Percent Effect” value was -26.8%.

In the case of `Cc1nc(C)c(S(=O)(=O)NC(=O)c2ccoc2)s1`, the “Percent Effect” value is 99%. Turning to `CCn1cc(CN(C)S(=O)(=O)c2ccc(NC(C)=O)cc2)cn1`, the “Percent Effect” value was 5.791%. With `C=C(C)COc1ccc(C(=O)NCC2CC(CC)=NO2)cc1` (stereo unspecified) the figure was 5.055%. As for `CS(=O)(=O)N1CCC(Oc2cnccn2)CC1`, the “Percent Effect” value is on record as -17.13%. The figure for `COCCCN(Cc1cc(O)nc2ccccc12)C(=O)NC(C)C` is 116.8%; for `Clc1cc(CN2CCCC(Cn3cncn3)C2)c2ncccc2c1` (stereo unspecified) it is -5.34%; for `N#Cc1ccc(Cl)cc1NCC1CCOC1` (stereo unspecified) it is 108.5%. The figure for `CC1CCC(O)(CN2CCN(CCNC(=O)C3CCC3)CC2)CC1` (stereo unspecified) is 8.242%; for `Cc1ccc(C(C)NC(=O)Nc2ccccc2CN2CCOCC2)o1` (stereo unspecified) it is 2.687%.

On to `COC(C)(C)C(=O)N1CCC(c2cc(CN(C)C)n(C)n2)CC1.Cl`, for which the “Percent Effect” value is reported as 119.7%. The figure for `CC1N(C)C(=O)COC12CCN(Cc1ccsc1)CC2.O=C(O)C(F)(F)F` (stereo unspecified) is -20.67%. As to `Cc1cccc(C2CCCN(C(=O)CN3CCC(C(N)=O)CC3)C2)c1` (stereo unspecified), the “Percent Effect” value was -7.369%. Take `CNC(=O)c1cc2c(nc1NCC(C)C)CCN(CC1CC1)CC2.O=C(O)C(F)(F)F.O=C(O)C(F)(F)F`: the “Percent Effect” value worked out at 9.792%. For the compound `COc1ncc(NS(=O)(=O)c2cccc(C)c2)c(OC)n1`, the “Percent Effect” value is given as 20.6%.

With `CC(C)c1nccn1-c1cccc(C2CCCN(S(=O)(=O)N(C)C)C2)n1` (stereo unspecified), the “Percent Effect” value was determined as 123.6%. With `Cc1ccc(CN2CC[C@H]3OCC[C@@]3(COCC(=O)N(C)C)C2)s1.O=C(O)C(F)(F)F` the figure was -46.75%; with `Cn1c(=O)c2c(n3ncnc13)NC(=O)CC2c1ccc(F)cc1` (stereo unspecified), 107.2%.

With `Cc1cccc(N2CCC(N3CCC4(CN(C)C(=O)O4)C3)CC2)c1C` (stereo unspecified), the “Percent Effect” value is 10.35%. For the compound `COc1cccc(CNC(=O)N2CCN3CCNC(=O)C3C2)c1` (stereo unspecified), the “Percent Effect” value was determined as -4.227%. Regarding `COc1nc2c(cc1C(=O)N1CC[C@H](CO)[C@@H](O)C1)CCC2`, the “Percent Effect” value is recorded as 9.103%.

Regarding `CC(C)c1nccn1-c1nccnc1C1CCCN1Cc1ccccc1` (stereo unspecified), the “Percent Effect” value came out at 124.1%. Consider `CCn1cnc(NC(=O)N2CCCC(c3ccccc3)CC2)n1` (stereo unspecified), for which the “Percent Effect” value is given as 1.274%. As for `COc1cccc(-c2nc(CNCCn3cccn3)cs2)c1`, the “Percent Effect” value is recorded as -13.66%. On to `CCS(=O)(=O)N1CCO[C@H]2[C@H](Oc3ncccc3F)CC[C@@H]21.O=C(O)C(F)(F)F`, for which the “Percent Effect” value is given as 5.015%. With `Cc1cc(C)n(CC2CN(CC(=O)Nc3c(C)n[nH]c3C)CCO2)n1` (stereo unspecified), the “Percent Effect” value is -5.671%. In the case of `O=C(NC[C@H]1OC[C@@H](NCc2ccccn2)[C@@H]1O)N1CCOCC1`, the “Percent Effect” value is -13.39%.

With `CCn1cc2c(n1)C(COCC1CC1)CN(C(=O)c1cc(C)on1)C2` (stereo unspecified), the “Percent Effect” value is listed as -20.07%. On to `COc1cccc(OCC(=O)NS(=O)(=O)c2cc(F)ccc2F)c1`, for which the “Percent Effect” value is reported as -14.39%. For `O=C(C1CCCC1)N1CCC(C(O)c2ccc(F)cc2)CC1` (stereo unspecified), the “Percent Effect” value amounted to -1.378%. The figure for `CCC(=O)c1ccc(OCC(=O)NC(C)c2nnn[nH]2)cc1` (stereo unspecified) is -5.336%. Regarding `Cc1noc(C)c1CN(Cc1ccccc1)C(C)CN1CCOCC1` (stereo unspecified), the “Percent Effect” value is listed as -1.266%. Turning to `CC(C)N1CCOCC2(CN(Cc3nccs3)CCO2)C1.O=C(O)C(F)(F)F.O=C(O)C(F)(F)F` (stereo unspecified), the “Percent Effect” value came to 13.74%.

For `CSc1nccc(N2C[C@@H](CN3CCCCC3)[C@@H](CO)C2)n1`, the “Percent Effect” value came out at 104.9%.

With `COCc1cc(N(C)Cc2cnccn2)nc(C(C)(C)C)n1`, the “Percent Effect” value was 4.515%. In the case of `CC(C)(C)c1ncc(C(=O)NCCNS(C)(=O)=O)s1`, the “Percent Effect” value turned out to be 118.2%. With `CCC(=O)N1CCC(Cc2cc(Nc3ncccn3)ncn2)CC1` the figure was 93.47%; with `CS(=O)(=O)NC1CCCN(C(=O)Nc2cccnc2)C1` (stereo unspecified), 122.7%; with `COc1c(C)cc(S(=O)(=O)NCC2CNCCOC2)cc1C` (stereo unspecified), -7.949%.

Consider `COCCNC(=O)c1nc(-c2cn(C)cn2)n2ccccc12`, for which the “Percent Effect” value is recorded as 37.4%. For the compound `COc1cc2c(cc1CNCc1ccnc(-n3cccn3)c1)OC(C)C2.Cl` (stereo unspecified), the “Percent Effect” value is listed as -0.5391%.

Consider `O=C(O)C(F)(F)F.O=C(O)C(F)(F)F.c1cc(CN2Cc3nccn3CC(Cn3cncn3)C2)ccn1` (stereo unspecified), for which the “Percent Effect” value is 106.6%. With `COCCN(C)CCN1CC2(CCN(C3CCCOC3)CC2)OC1=O` (stereo unspecified) the figure was -0.4921%; with `Cc1cc(C)n(CC2CCCN2C(=O)c2c[nH]c(=O)c(Cl)c2)n1` (stereo unspecified), 130%; with `O=C(COc1ccc2c(c1)CCC2)N1CCOCC1c1ncon1` (stereo unspecified), -4.669%. Consider `Cc1ncsc1CN1C[C@@H]2COC[C@]2(C(=O)NC(C)C)C1.O=C(O)C(F)(F)F`, for which the “Percent Effect” value is -19.77%.

With `Nc1cc(C(=O)NCC2CCN(Cc3ccncc3F)C2)ccn1` (stereo unspecified), the “Percent Effect” value is on record as -104.6%.

`Cl.NCC1CCCCN1C(=O)Cc1ccc(F)c(F)c1` (stereo unspecified): the “Percent Effect” value is -20.4%. With `CN(Cc1ccco1)[C@@H]1CN(C(=O)c2ccnnc2)C[C@@H]2CCCO[C@@H]21.O=C(O)C(F)(F)F` the figure was 1.243%; with `CCc1nnc2n1CCN(C(=O)Cc1csc(-c3ccco3)n1)C2`, -5.069%; with `CN(C)c1ccc(CNC(=O)NCCc2cccs2)cn1`, 93.45%. With `CCC(Nc1nc(C)nc2onc(C)c12)c1nc(C)c(C)s1` (stereo unspecified) the figure was 99.23%. The figure for `CC(C)N(C)C(=O)c1ccc(Cl)c(NC(=O)C2CCC2)c1` is 2.877%; for `O=C1CN(Cc2cn(C3CCN(C4CSCCSC4)CC3)nn2)CCN1` it is 9.418%. With `CCN(CC)S(=O)(=O)NC(=O)c1cc(C)n(-c2ccccc2)n1`, the “Percent Effect” value is 6.675%. With `O=C(Nc1ccccc1N1CCOC1=O)N1CCSCC1` the figure was -8.317%. With `CCN(Cc1ccncc1)C1CCCN(Cc2ccc(F)cc2Cl)C1` (stereo unspecified) the figure was -7.648%.

For `O=c1c(C(F)(F)F)cccn1Cc1nnc(-c2cccnc2)o1`, the “Percent Effect” value came out at -24.3%. `Cc1nc(C2CCCN(C(=O)c3scnc3C)C2)no1` (stereo unspecified): the “Percent Effect” value is given as -0.5479%. With `Cc1ccc(C(=O)NC(C)Cn2cccn2)c(=O)[nH]1` (stereo unspecified) the figure was -0.2392%; with `COc1cccc(CN(C)C(=O)CN2CCN(c3nccs3)CC2)c1`, 7.332%; with `O=C(O)C(F)(F)F.O=C(O)C(F)(F)F.O=C(O)c1c(-c2ccncc2)ncc2c1CCN(CC1CCOC1)C2` (stereo unspecified), 92.6%. With `CCc1nc(C(=O)N2CCN(Cc3ccc(Cl)cc3)CC2)c[nH]1` the figure was 7.187%; with `COc1cccc(CC(=O)NCc2cnc(C)nc2C2CCCN2C)c1` (stereo unspecified), 116.5%; with `Cc1nc2cc(=O)[nH]n2c(C)c1CC(=O)Nc1cn[nH]c1`, -20.81%. Take `CC(C)(C)c1ncc(C(=O)NCCNc2ncccn2)s1`: the “Percent Effect” value was found to be 108.5%. With `Cc1cc(C(=O)NCCN2CCC(C)CC2)nn1C(C)(C)C`, the “Percent Effect” value is listed as 102.5%.

Consider `Cc1cccc(N2CCN(S(=O)(=O)CCN)CC2)c1`, for which the “Percent Effect” value is -3.019%. As for `COc1ccc(-c2ccc(C(=O)NS(C)(=O)=O)c(F)c2)cc1`, the “Percent Effect” value is -4.531%. With `Cc1ncsc1CCC(=O)NC1CCN(c2ncccc2C#N)CC1` the figure was 5.658%; with `CCOc1cc(C(=O)N(C)C)ccc1NC(=O)C(C)c1ccsc1` (stereo unspecified), -4.912%; with `CCn1cnnc1CNC(=O)c1ccc(Br)cc1F`, -45.58%. In the case of `c1cnc(N2C[C@H]3CCN(c4cccnc4)C[C@H]3C2)nc1`, the “Percent Effect” value was -4.407%. The figure for `O=C(c1ccncc1)N1C[C@@H]2CC[C@H](C1)N(C(=O)N1CCOCC1)C2` is 7.35%. Regarding `O=C(NCc1cccc(N2CC=CC2)c1)NCC(F)(F)F`, the “Percent Effect” value is 2.139%. Regarding `N#Cc1cn(C2CC2)c(=O)n(Cc2noc(-c3cccs3)n2)c1=O`, the “Percent Effect” value is given as 11.53%. In the case of `CS(=O)(=O)NCc1cc2n(n1)CCCN(Cc1cccc(C#N)c1)C2`, the “Percent Effect” value is 3.455%.

`CC(C)(C)n1ncc2c(=O)n(CC(=O)NCc3ccco3)cnc21`: the “Percent Effect” value stood at 3.142%. The figure for `CN(Cc1ccon1)c1nc(-c2ccccn2)nc2c1CCNCC2` is -7.259%; for `O=C1CC[C@H]2CN(Cc3ncc[nH]3)CC[C@H]2N1CC1CCNCC1` it is -8.264%; for `COc1ccccc1-c1nnc([C@H]2CCN(C(=O)C3CC3)C2)o1` it is -2.817%.

Consider `O=C1COC2(CCN(Cc3ccco3)CC2)CN1Cc1cccnc1`, for which the “Percent Effect” value was 107.7%. The figure for `Cc1cccn2cc(CC(=O)N3CCCC(n4cncn4)C3)nc12` (stereo unspecified) is 3.172%; for `COCC(=O)N[C@H](C)c1onc(-c2ccccc2)c1C(=O)O` it is -4.041%.

As for `Cn1ncc2c(N3CC(N4CCCCC4)C3)nc(C3CCCC3)nc21`, the “Percent Effect” value turned out to be 6.638%. Turning to `COCC(=O)N1CCC2(CCc3ccc(F)cc32)CC1.Cl`, the “Percent Effect” value is recorded as -16.21%.

Regarding `CCCN(CCc1ccccn1)C(=O)Cn1cnnn1`, the “Percent Effect” value was 104.6%. Take `O=C(C1CCC1)N1CCN(Cc2ccsc2)[C@H]2CS(=O)(=O)C[C@H]21`: the “Percent Effect” value was -4.22%. With `N#CCC(=O)NCc1nnc2n1CCN(Cc1ccsc1)C2` the figure was -8.086%; with `CCn1cnnc1CNC(=O)N(C)Cc1ccc2c(c1)OCCO2`, 2.42%.
